In PubChem BioAssay (NCI) one finds growth data, which are given here for nine compounds.

Among the test systems are SK-MEL-2 melanoma; EKVX NSCLC; SN12C renal; UO-31 renal; TK-10 renal; ACHN renal; CAKI-1 renal; A498 renal; CCRF-CEM leukemia; MOLT-4 leukemia; RPMI-8226 leukemia; OVCAR-8 ovarian; OVCAR-5 ovarian; OVCAR-4 ovarian; SK-OV-3 ovarian; IGROV1 ovarian; OVCAR-3 ovarian; HS 578T breast; SR leukemia; NCI/ADR-RES ovarian.
Holding throughout (test): NCI-60 one-dose screen, 48 h (100 = growth as untreated, 0 = no growth, -100 = all killed)
What all share (details): 10 µM unless noted

Molecules are shown by their SMILES. The panel holds about 83,000 compounds, 20% with a hit somewhere; the sample as a whole holds those more often.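 Method: cells in 96-well plates; compound added at one concentration; 48 h incubation; percent growth measured; values under 10 scored active.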 Unmarked numbers belong to inactive results. The source made the active and inactive calls.

`CNC(=O)c1[nH]cc(-c2ccccc2)c1-c1cc(OC)c2c(c1OC)OCO2`: the growth is 102% in the test with SK-MEL-2 melanoma; 98% with EKVX NSCLC; 91.1% in the test with SN12C renal; 83.8% in the test with UO-31 renal; 106% in the test with TK-10 renal; 95.8% in the test on ACHN renal. Besides, the growth in the test with CAKI-1 renal is 76.5%; with A498 renal it was 95.4%; in the test with CCRF-CEM leukemia, 108%; in the test with MOLT-4 leukemia, 101%; with RPMI-8226 leukemia it was 105%; with OVCAR-8 ovarian, 100%. Further, the growth is 101% in the test with OVCAR-5 ovarian; 106% in the test on OVCAR-4 ovarian; 108% in the test on SK-OV-3 ovarian; 103% in the test on IGROV1 ovarian; 94.9% in the test with OVCAR-3 ovarian; 102% in the test with HS 578T breast.
As to `CC/C=C\C[C@@H]1C/C=C2/C(=O)C=C[C@H]2C/C=C\CCCC(=O)O1`, the growth in the test on SK-MEL-2 melanoma was -39.2% (active); in the test on EKVX NSCLC it was -25.1% (active); with SN12C renal, -28.8% (active); in the test with UO-31 renal it was -91.9% (active); in the test with TK-10 renal, -42.5% (active); in the test with ACHN renal, -86.2% (active). Besides, the growth in the test with CAKI-1 renal is 9.49% (active); in the test with A498 renal, -88.4% (active); with CCRF-CEM leukemia, -28.7% (active); with MOLT-4 leukemia it was -24.9% (active); in the test with SR leukemia, -30.3% (active); in the test on OVCAR-8 ovarian, 4.94% (active). For the same compound, the growth in the test on OVCAR-5 ovarian is -32.8% (active); with OVCAR-4 ovarian, 5.92% (active); with SK-OV-3 ovarian, -8.9% (active); in the test with OVCAR-3 ovarian, -95.4% (active); with HS 578T breast it was -1.47% (active); in the test with NCI/ADR-RES ovarian, 10.9%.
In the case of `CCOC(=O)C1=C(N)Oc2c(sc3c(C)cccc23)C1c1ccc(OC)cc1` (stereo not drawn), the growth in the test with SK-MEL-2 melanoma is 22.9%; in the test on EKVX NSCLC, 88.5%; in the test with SN12C renal it was 39.7%; with UO-31 renal, 41.5%; in the test on TK-10 renal, 110%; in the test with ACHN renal, 34%. Also, the growth is 5.78% (active) with CAKI-1 renal; 4.89% (active) with A498 renal; 24.3% in the test on CCRF-CEM leukemia; 29.4% in the test on MOLT-4 leukemia; 29.1% in the test on SR leukemia; 46.6% in the test with OVCAR-8 ovarian. In addition, the growth is 75.9% with OVCAR-5 ovarian; 65.5% in the test on OVCAR-4 ovarian; 27.9% in the test on IGROV1 ovarian; 11% with OVCAR-3 ovarian; 30% with HS 578T breast; 30.8% in the test with NCI/ADR-RES ovarian.
For the compound `COc1cc2cc(Oc3ccc(NC(=O)Nc4ccc(Cl)c(C(F)(F)F)c4)cc3)c(C)nc2cc1OCCN1CCOCC1`, the growth was 31.4% in the test with SK-MEL-2 melanoma; 17.2% in the test on EKVX NSCLC; 10.1% with SN12C renal; 28.2% in the test with UO-31 renal; 42.8% in the test with TK-10 renal; 10% with ACHN renal. Further, the growth is 18.7% in the test on CAKI-1 renal; 41.5% in the test with A498 renal; 10.4% with CCRF-CEM leukemia; -4.07% (active) in the test with MOLT-4 leukemia; -1.99% (active) in the test on SR leukemia; 13.4% in the test on OVCAR-8 ovarian. Moreover, the growth in the test on OVCAR-5 ovarian is 55.6%; in the test with SK-OV-3 ovarian, 31%; with IGROV1 ovarian it was 34.7%; in the test on OVCAR-3 ovarian, 16.5%; in the test with HS 578T breast, 72.6%; in the test on NCI/ADR-RES ovarian, 11.4%.
As to `COc1ccc(-c2nc(NCCO)[nH]c(=O)c2C#N)cc1`, the growth in the test on SK-MEL-2 melanoma is 98.6%; in the test on EKVX NSCLC it was 110%; with SN12C renal, 95.9%; in the test with UO-31 renal, 90.5%; in the test on TK-10 renal, 99.7%; in the test on ACHN renal it was 96.5%. In addition, the growth with CAKI-1 renal was 101%; in the test on A498 renal, 113%; with CCRF-CEM leukemia, 102%; in the test on MOLT-4 leukemia it was 98.8%; in the test on SR leukemia, 94.3%; in the test on OVCAR-8 ovarian, 107%. Moreover, the growth with OVCAR-5 ovarian is 92.8%; with OVCAR-4 ovarian it was 107%; in the test with OVCAR-3 ovarian, 111%; in the test with HS 578T breast it was 106%; in the test on NCI/ADR-RES ovarian, 98.1%.
In the case of `Cc1nn(-c2ccccc2)c(-n2ccnc2)c1/C=N/Nc1nc(-c2ccc(Cl)c(Cl)c2)cs1`, the growth in the test on SK-MEL-2 melanoma was 83.7%; with EKVX NSCLC, 30.8%; in the test with SN12C renal, 31.3%; in the test on UO-31 renal it was 49.6%; in the test on TK-10 renal, 2.74% (active); in the test with ACHN renal, 39.9%. The growth in the test on CAKI-1 renal was 24.9%; with A498 renal, 43.5%; with CCRF-CEM leukemia, 26.1%; in the test with MOLT-4 leukemia it was 32.3%; with SR leukemia, 41.2%; in the test with OVCAR-8 ovarian it was 20%. The growth with OVCAR-5 ovarian was 71.8%; in the test on OVCAR-4 ovarian it was -22.1% (active); with IGROV1 ovarian, 60.9%; in the test with OVCAR-3 ovarian, -69.4% (active); in the test with HS 578T breast, 42%; with NCI/ADR-RES ovarian it was -9.8% (active).
Consider `CCCCCCCNC(=O)CCCNc1ncnc2c1ncn2-c1cccc(C(C)O)c1` (stereo not drawn), for which the growth in the test with SK-MEL-2 melanoma was 105%; in the test on EKVX NSCLC it was 76.4%; with SN12C renal, 91.4%; with UO-31 renal it was 83.6%; with TK-10 renal, 97.5%; in the test on ACHN renal, 89.6%. Moreover, the growth in the test on CAKI-1 renal was 90.2%; with A498 renal, 123%; in the test with CCRF-CEM leukemia, 18.4%; in the test with MOLT-4 leukemia it was 78.2%; with SR leukemia, 84.2%; in the test with OVCAR-8 ovarian, 91.1%. For the same compound, the growth with OVCAR-5 ovarian is 88.2%; in the test on OVCAR-4 ovarian, 84.8%; in the test on SK-OV-3 ovarian it was 104%; in the test with OVCAR-3 ovarian, 87.1%; with HS 578T breast it was 97.4%; in the test with NCI/ADR-RES ovarian, 95.8%.
Take `NS(=O)(=O)c1ccc(-n2nc(-c3ccc(Cl)cc3)c3ccccc3c2=O)cc1`: the growth in the test on SK-MEL-2 melanoma was 110%; in the test with EKVX NSCLC it was 82.5%; with SN12C renal, 93.4%; in the test on UO-31 renal it was 52.6%; with TK-10 renal, 152%; with ACHN renal it was 94.8%. The growth in the test with CAKI-1 renal is 95.9%; in the test on A498 renal, 123%; in the test with CCRF-CEM leukemia, 70.3%; in the test with MOLT-4 leukemia, 59.5%; in the test on RPMI-8226 leukemia, 84.6%; with OVCAR-8 ovarian, 96.9%. In addition, the growth is 93.7% in the test with OVCAR-5 ovarian; 93.7% with OVCAR-4 ovarian; 96.9% in the test with SK-OV-3 ovarian; 75.5% with IGROV1 ovarian; 108% with OVCAR-3 ovarian; 88.7% in the test on HS 578T breast. For the same compound, in the test on NCI/ADR-RES ovarian, the growth is 86.2%.
Turning to `O=C(S)CNC(=O)c1ccccc1`, the growth in the test on SK-MEL-2 melanoma was 101%; with EKVX NSCLC, 95.8%; in the test with SN12C renal it was 95.6%; in the test with UO-31 renal it was 76.5%; in the test on TK-10 renal it was 91.6%; in the test on ACHN renal it was 103%. Further, the growth was 90.7% in the test with CAKI-1 renal; 83.5% in the test with A498 renal; 89.9% with CCRF-CEM leukemia; 87.7% in the test on MOLT-4 leukemia; 94.5% with RPMI-8226 leukemia; 101% in the test with OVCAR-8 ovarian. In addition, the growth was 93.1% in the test on OVCAR-5 ovarian; 110% in the test on OVCAR-4 ovarian; 89.4% with SK-OV-3 ovarian; 105% with IGROV1 ovarian; 101% in the test with OVCAR-3 ovarian; 79.5% in the test with HS 578T breast. Moreover, the growth in the test on NCI/ADR-RES ovarian is 96.5%.
